Results reported in PubChem BioAssay AID1259336 (Sattelle Laboratory, UCL Respiratory, Division of Medicine, …, 2017).
Values without a mark were called inactive. Active and inactive are the calls of the source. Rule as the data show it: active = log2 fold change growth below about -1.8; inactive = the rest.

Assay: anthelmintic activity against nematode growth – whole organism, log2 fold change (AID 1259336);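 also: growth scored by imaging after five days at 20 °C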
Conditions: C. elegans growth, anthelmintic screen; hits give low values

Structure (SMILES)	log2 fold change growth
Nc1ncc(-c2cn[nH]c2)cc1-c1nc2ncc(Cl)cc2[nH]1	-0.454
COc1cccc(OCC(=O)c2ccc(Br)cc2)c1	-0.945
CCCn1c(NC(=O)c2ccc3ccccc3n2)nc2ccccc21	-0.0431
CCN(CC)CCCCCCNc1cc(OC)cc2c(C)ccnc12	-0.053
O=C(NC1CC1)c1ccc(N2CCC(Cc3ccccc3)CC2)nc1	0.0189
COc1nc2ccc(Br)cc2cc1[C@@H](c1ccccc1)[C@@](O)(CCN(C)C)c1cccc2ccccc12	0.248
COc1cc(Br)cc2cc(C(=O)Nc3cccc(C(F)(F)F)c3)c(=O)oc12	0.421
Cc1cc(NC(=O)c2ccc(S(=O)(=O)N(Cc3ccccc3)C(C)C)cc2)no1	-0.0868
NCCN(C(=O)c1ccc(Cl)cc1Cl)c1ccc(OCc2ccc(Cl)cc2)cc1	-0.0401
Cn1c(=O)c2c(S(C)(=O)=O)snc2n(C)c1=O	0.155
CC(C)(C)C(=O)N(CCCCCCN1C[C@H](O)[C@@H](O)[C@H](O)[C@H]1CO)C1CCCCCC1	-0.767
COc1ccc(-c2cncc3ccc(C(=O)NCCCn4ccnc4)nc23)cc1	0.283
COc1ccc(C2=NN(C3CCCCCC3)C(=O)C2(C)C)cc1OCCCCOc1ccc(-c2nn[nH]n2)cc1	-0.216
COc1ccccc1[C@H](C)NCC(=O)Nc1cc(C(F)(F)F)ccc1Cl	0.142
O=C(Nc1ccc(C(F)(F)F)c(C(F)(F)F)c1)c1cc(Cl)ccc1O	0.513
CNC(=O)c1cc(S(=O)(=O)N2CCN(c3ccccn3)CC2)cs1	-0.156
C[C@@H](C(=O)N1CCCC1)N1CCN(S(=O)(=O)c2ccc(C(C)(C)C)cc2)CC1	0.667
Cc1cc2nc(NC(=O)C(C)(C)C)nc(Cl)c2n1Cc1ccc(Cl)cc1	0.316
O=C(Nc1n[nH]c(=S)s1)c1cc(Br)ccc1Cl	0.172

Structure (SMILES)	log2 fold change growth
CCc1ccc([C@@H]2C[C@H](C(F)(F)F)n3ncc(C(=O)NCc4ccc(OC)cc4)c3N2)cc1	-1.82 (active)
CCCc1ccc(S(=O)(=O)Nc2ccc(CN3CCN(CC4CC4)CC3)cc2)cc1	0.319
Cc1cc2ccccc2n1CC(=O)N1C[C@@H](C(=O)N2CCCCC2)Oc2ccccc21	0.0798
Cc1ncc(-c2ccnc(Nc3ccc(S(C)(=O)=O)cc3)n2)n1C(C)C	0.268
Cc1cccc(Cn2ccc(NC(=O)c3ccc4c(c3)OCO4)n2)c1	-0.327
CN(C)CCNC(=O)N1CCCN(c2ncnc3cc(-c4ccccc4)sc23)CC1	-0.255
CNC(=O)CNc1nc(-c2ccccn2)nc2scc(-c3ccccc3)c12	0.152
O=C(NCCN1CCCC1)c1cc(NCCCCN2CCC(F)(F)CC2)nc2ccc(Cl)cc12	0.489
Clc1ccc(-n2cc(COc3ccnc4ccccc34)nn2)cc1	-5.7 (active)
CCNC(=O)[C@H](C)Nc1nc(-c2cccnc2)nc2sc(C)c(C)c12	0.136
CC(C)(C(=O)Nc1ccc(F)cc1)n1cc(-c2ccccc2F)cn1	0.0447
COc1ccc(-c2nc(-c3cccc(NC(=O)Cc4ccc(F)cc4)c3)no2)cc1OC	-0.107
CN1CCN(c2cc(-c3ccc(F)cc3)nc(-c3ccncc3)n2)CC1	-1.96 (active)
Nc1ccc(C(=O)Nc2ccc(-c3nc4ccccc4o3)cc2)cc1	-7.04 (active)
Cc1cc(C)nc(-n2nc(C)cc2Nc2ccccc2)n1	0.0497
Cc1cc(Nc2ccncc2)n2nc(C)c(-c3ccccc3Cl)c2n1	-0.496
Cc1nn(C(=O)Nc2cccc(C(F)(F)F)c2)c(C)c1Sc1ncccn1	-0.494
COc1ccc(Cn2cnc3c(-c4ccco4)nc(Cl)nc32)cc1	-0.325
Brc1cncc(-c2cc(NCCCn3ccnc3)nc(-c3ccccc3)n2)c1	-1.17
